In the supplement of paper PMC11417369:
± gives the standard deviation of the averaged measurements. The full ranking holds about 25,000 sequences; the median of “ln(normalized median fluorescence intensity)” is about 8.6, and the highest 2% start at about 10. The list comes from a sample in which the highest values are over-represented; it also holds similar and randomly drawn sequences.

Each sequence was assayed on PfAP2-EXP AP2 domain (GST-tagged) (assay: gcPBM binding intensity (ln(normalized median fluorescence intensity)); higher = stronger DNA binding).
Procedure, shortened: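 Binding intensity is the highest Masliner-normalised natural-log median intensity over replicate spots in either probe orientation. To obtain it, GST-tagged P. falciparum DNA-binding domains made in E. coli were incubated for 1 h on an Agilent 4 × 180k array of primer-extended double-stranded 36-bp intergenic genomic probes plus negative controls. Detection used Alexa488 anti-GST antibody with scanning at 488 nm.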

| Sequence | gcPBM binding intensity (ln) |
| --- | --- |
| GTGTAATATATTTTTCGTACATATTATATATATATA [XGTACX_site1675] | 9.8 ± 0.37 |
| ATAATGTTTTATAATACACACATTATGTATATAAAT [CACACA_site4077] | 8.36 ± 0.38 |
| TATATATATATATATACACACATATATATAAATATA [CACACA_site2035] | 10.2 ± 0.26 |
| TTAATACTTTTTTCTGTACACACTTGATTTACTATA [CACACA_site2799] | 8.95 ± 0.44 |
| TTGGCATACAGACACACACACACACCCCCACATATA [CACACA_site590] | 9.43 ± 0.61 |
| AGTTTATAGTGATATTGTACATATATATATATATAT [XGTACX_site572] | 10.2 ± 0.66 |
| ACATATAATATAAATTGTACATATAAATATATTATT [XGTACX_site4268] | 8.38 ± 0.32 |
| TAGCGTACATTTCATTGTAATCATAAAAAATAAAGA [CACACA_negctrl_site447] | 8.56 ± 0.49 |
| AAAAAAAAAAAAGAAACACACATATATATATATATA [CACACA_site140] | 10.1 ± 0.6 |
| ATTATATTTCAATTATGTACATATAAAATGAATAAA [XGTACX_site4204] | 8.43 ± 0.38 |
| ATATAAATATAAACATGTACATATATATATATATAT [XGTACX_site2824] | 10.3 ± 0.79 |
| ATACATATATAAATACGTACATATATAATTATATAT [XGTACX_site8178] | 8.55 ± 0.3 |
| ATATATATAAATATATGTACTAATATATACATATAT [XGTACX_site2289] | 8.22 ± 0.092 |
| CCTAAAGTGTAAAATTCACACACATATATATATATA [CACACA_site8385] | 10.2 ± 0.44 |
| TATCATTTTGTATATAGTACATATATAAAATCGTTA [XGTACX_site3875] | 8.35 ± 0.29 |
| CCTTGATATATATAAAGTACATATATATATATATAT [XGTACX_site4325] | 10.2 ± 0.24 |
| AAATTTTAATTAGGAACACACATATATATATATATA [CACACA_site5673] | 10.2 ± 0.24 |
| TATAATAATATTATAGTGCATATTATTTATATATAA [GTGCAC_site9820] | 8.22 ± 0.2 |
| TAATTAAGAATATATAGTACATAGTTGAAAAACTTT [XGTACX_site6359] | 8.41 ± 0.33 |
| TAACTTCAAAAATCTTGTACATAAATATATAAAACA [XGTACX_site8574] | 8.53 ± 0.44 |
| CATATTTTTTCTTAAACACACACATATATATATATA [CACACA_site8920] | 10.1 ± 0.41 |
| TACATACACAGACACACACACATATATATATATATA [CACACA_site3557] | 10.2 ± 0.2 |

| Sequence | gcPBM binding intensity (ln) |
| --- | --- |
| TAAAAATTAAAGTGTACACATATATATATATATATA [CACACA_site4781] | 10.2 ± 0.38 |
| TACATGCATTTCTCATGTACATAATTTTCCCATATT [XGTACX_site5158] | 8.81 ± 0.4 |
| TATATATATATATATGCATGCCATATGATATATATA [TGCATGCA_site109] | 10.3 ± 0.27 |
| ATGATGTGCAAGAGTAGTACACAATTTTGGGTTTAT [XGTACX_site501] | 8.76 ± 0.39 |
| CATATACATAAACACACACACACATAAATAAATATA [CACACA_site4864] | 8.68 ± 0.54 |
| CATATACACGAACACACACACATATAAATAAATATA [CACACA_site6379] | 8.73 ± 0.46 |
| AATACAAAAAAAGGTACACACATAATATATTTATTA [CACACA_site2628] | 8.7 ± 0.34 |
| ATGGAAATAAAAAAAAAAAAAAAAAAAAATATATAT [GTGCAC_negctrl_site67] | 8.36 ± 0.33 |
| TAATTAATAATAATATGTACATATTAATATATTATT [XGTACX_site6900] | 8.29 ± 0.24 |
| TCATACGAAATATAAACACACATACAATAAATAAAT [CACACA_site5156] | 8.78 ± 0.44 |
| AAAAAAAAAAAAAAAAGTACATATATATATAATTAT [XGTACX_site7836] | 8.54 ± 0.43 |
| TAATTTTTTTTAATAACACACATATATATATATATA [CACACA_site813] | 10.47 ± 0.042 |
| CATACATACGGACACACACACATATATATATATATA [CACACA_site5598] | 10.2 ± 0.41 |
| AGAGAAGAAAACAAAACACACACATATATCTTAATA [CACACA_site8699] | 8.63 ± 0.71 |
| TATAAAATTTAAATTATACACACTTAAGTAACATCA [CACACA_site531] | 8.74 ± 0.35 |
| AAAAAAAAAAAATTCACACACATATAAAAAATTAAG [CACACA_site728] | 8.39 ± 0.45 |
| ATTATAAATTAAAATACACACATATATACCTAATAT [CACACA_site5541] | 8.47 ± 0.4 |
| CATATATAAAAAAACACACACATATATATATATATA [CACACA_site1195] | 10.2 ± 0.61 |
| TTTTCATTCAATTATATTTATATATATATATATATA [GTGCAC_negctrl_site538] | 10.2 ± 0.44 |
| AAAAAAAACAGACACACACACATACAAAATATATAT [CACACA_site1449] | 8.73 ± 0.47 |
| TATATATATATATGATGTACACATTTTATTATTTGT [XGTACX_site1147] | 9.94 ± 0.31 |
| AAAATAAAAAGAAAAAATAAAAAGAAAAAATAAAAA [CACACA_negctrl_site120] | 8.33 ± 0.44 |

| Sequence | gcPBM binding intensity (ln) |
| --- | --- |
| TAAACATAAATATACACACAAACATATATGTATTTT [CACACA_site1214] | 8.51 ± 0.32 |
| CTCATAATTTCTGAACGTACGTATTTCTCATTTTTA [XGTACX_site7296] | 8.83 ± 0.44 |
| ACATATATATAATATATATATCATCATATTTTCTTA [CACACA_negctrl_site853] | 8.27 ± 0.39 |
| AATCATTAAAGCATAATGTTTATGATCAATATGAAA [CACACA_negctrl_site887] | 8.27 ± 0.33 |
| TAATATTATTTTTCAGTGCAATATAACCTTAGAATT [GTGCAC_site9417] | 8.38 ± 0.32 |
| AGTTCAGAATTGAATAGTACATAAATATAACAAAAT [XGTACX_site650] | 8.88 ± 0.36 |
| ATCAAAAGAAAACACACACACATACATATATATATA [CACACA_site3795] | 9.81 ± 0.28 |
| CAAGGAACCGGACACACACACATAAATGTATTTATA [CACACA_site4574] | 8.46 ± 0.5 |
| TTTTTTTTTTTTTTTTTTTTCATTCAATTATATTTA [CACACA_negctrl_site712] | 8.04 ± 0.33 |
| ATATTTATGACCGTACGTACCTAACAATACAATCAA [XGTACX_site4511] | 8.67 ± 0.099 |
| ATTATAACACCTCCCCCCCTTTTTTTATGAAGACCA [CACACA_negctrl_site1043] | 10.6 ± 0.18 |
| ATAAATATTGGGTGCACACACATAATATATATATAT [CACACA_site2272] | 10.1 ± 0.21 |
| TTTTTTTTTAGAAAAACATGCATGTCCTAAAAATAA [TGCATGCA_site684] | 8.89 ± 0.27 |
| TTTATTTTGACAGATTGTACACTTTATACATGTTTT [XGTACX_site2356] | 8.8 ± 0.44 |
| CATATTTTGAACTTCACACATATATATATATATATA [CACACA_site4228] | 10.2 ± 0.3 |
| AATAATAAATAAATGTGTACTTAAAAATATTATATT [XGTACX_site3005] | 8.44 ± 0.33 |
| ACACATACATACATATGTACATATATACATATATAC [XGTACX_site5559] | 8.84 ± 0.26 |
| ATATATATATATATATGTACATACATACATAGAACT [XGTACX_site2214] | 10.4 ± 0.3 |
| TTTTTATATGTTAAGTGTACGTTTACATTTTATACT [XGTACX_site3485] | 8.63 ± 0.36 |
| TGAAATGATATATAAACACACATATATATATATATA [CACACA_site3511] | 10 ± 0.36 |
| ATTTTTTATGAAAATAAACACACGATTTATTATATA [CACACA_site1312] | 8.14 ± 0.33 |
| TATATTATATTTTTATGTACATATATGTTTTTTTTT [XGTACX_site8239] | 8.52 ± 0.092 |

| Sequence | gcPBM binding intensity (ln) |
| --- | --- |
| TATATATATATATATACACACATATATATATTTATA [CACACA_site627] | 10.3 ± 0.18 |
| AAAAATAAAAAAATGACACACATATATATATATATA [CACACA_site2307] | 10 ± 0.53 |
| TAAATAAAATACAAATGTACATAAATAATAAATATA [XGTACX_site1813] | 8.76 ± 0.41 |
| TAAAAAAAAATAAAAAGTACATATATATATATATAT [XGTACX_site1155] | 10.3 ± 0.46 |
| ATTATATTATTTTAAAGTACACACATATATTAATAT [XGTACX_site4769] | 8.63 ± 0.24 |
| AAGACAATATATGCAGTGCATATACATACATATATA | 8.65 ± 0.25 |
| ATCTTTCCTATTTGTAGTACAAAAAAAAAAAAAAAA [XGTACX_site5485] | 8.44 ± 0.18 |
| ATTAATTTTAATAAAGGTACACGTAGTTTTTTATTA [XGTACX_site7868] | 8.16 ± 0.34 |
| ATATATGCATATATATGTACATATATATATATATAT [XGTACX_site7403] | 9.93 ± 0.4 |
| TTACATATGGTTAGTAGTACATATATAAATGTAAAT [XGTACX_site7206] | 8.62 ± 0.47 |
| TAAGAAAATATTTATGTATGCATGTCCTAATATTTC [TGCATGCA_site295] | 8.44 ± 0.3 |
| ATAAATAAATAAATACGTACATATATATATATATAT [XGTACX_site8838] | 9.98 ± 0.38 |
| ATATATATATATATATGTACATAAATATAAATTTAA [XGTACX_site8715] | 10.2 ± 0.24 |
| ACATATATATAAAGGTGTACACATATATATATATAT [XGTACX_site4779] | 10.2 ± 0.71 |
| ATTTATATTCCAATATGTACATATTTTCGTATAACC [XGTACX_site8507] | 8.88 ± 0.35 |
| TAAGGAAAAAGAAAAAGTACATTATATAATAAATAG [XGTACX_site3282] | 8.71 ± 0.46 |
| TATGCATATACACAAGCACACATATATATATATATA [CACACA_site8266] | 10.1 ± 0.32 |
| TATATATATATATATGTACACACATATATACCTTTC [CACACA_site8854] | 10.2 ± 0.26 |
| AAATGTTATATATAATGTACTTGTAAGAACGTTCCT [XGTACX_site2840] | 8.67 ± 0.45 |
| TATAAATTTAAAATGACACACACTAAAATTATTTAA [CACACA_site1239] | 8.36 ± 0.42 |
| ATATAATATTTCATGTGGACACATTTTATGATTGTA [XGTACX_site8770] | 8.74 ± 0.38 |
| AAGGATCACCCACAAACACACATATATATATATATA [CACACA_site559] | 10.4 ± 0.16 |
